Bioassay records as filed in PubChem.
Sampled rows, rich in hits. Any-hit rate of the full collection: about 17%.
TGFb inhibitor – qHTS for Inhibitors of TGF-b | HepG2 CAGA-GFP TGF-b/SMAD3 reporter, GFP fluorescence, 18 h; TGF-beta stimulated, 500 pg/mL final | Potency, µM (top dose mostly 46.1 µM), for the others: at the top dose activity, negative = inhibition, most hits filed as inhibitors | hit rate 1.2% among 410,000; also: % is scaled to controls: 0 for no effect and ±100 for the full control effect; nearly all actives have a fitted effect of over 65% in size
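HEPG2 CAGA-GFP reporter cells (1000/well, DMEM with 1% FBS) received compounds, then recombinant TGF-beta at 500 pg/mL final for 18 hours at 37 degrees C. Per-cell GFP summed per well was normalised to unstimulated and stimulated DMSO controls before curve fitting.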
HepG2 viability – qHTS for Inhibitors of TGF-b: Cytotox Counterscreen; hit rate 0.76% among 410,000; Potency, µM (titrated, usually from 46.1 µM), for inactives: at the highest dose activity change, negative = cytotoxicity, usual class: cytotoxic; HepG2 CAGA-GFP viability, ATP luminescence, 18 h; AID 588856, 2011
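CellTiter-Glo luminescence gave cytotoxicity after 18 hours at 37 degrees C. The cells were HepG2 CAGA-GFP in 1% FBS DMEM, stimulated with 500 pg/mL TGF-beta after compound addition. %Activity was normalised to no-cell wells (complete cell-killing) and DMSO (no toxicity), and curves were fitted and classified.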
TDP1 cell noCPT – qHTS for Inhibitors of human tyrosyl-DNA phosphodiesterase 1 (TDP1): qHTS in cells in absence of CPT; hit rate 15% among 420,000; DT40 Tdp1-/- hTDP1 cells, no CPT, ATP luminescence, 48 h; Potency, µM (titrated, usually from 46.2 µM), for inactives: top-dose activity change, negative = growth inhibition, hits mostly inhibitors; also: % is scaled to controls: 0 for no effect and ±100 for the full control effect; nearly all actives have a fitted effect of over 55% in size
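No-CPT arm: Tdp1-/-;hTDP1 DT40 cells (400/well) plus compounds, incubated ≥48 hr at 37 °C. Readout CellTiter-Glo luminescence.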
ATXN viability – Viability Counterscreen for Primary qHTS for Inhibitors of ATXN expression | Potency, µM (doses to about 56.7 µM), actives largely listed as cytotoxic | S2 cells (HEK-293 line with an ATXN2-luciferase reporter) viability, CellTiter-Fluor protease fluorescence, 24 h | hit rate 0.49% among 400,000; also: nearly all actives have a fitted effect of over 40% in size
ATXN2 expr inh – Primary qHTS for Inhibitors of ATXN expression | Potency, µM (series often up to 57 µM), inactives show at the top dose activity change, negative = inhibition, most hits filed as inhibitors | hit rate 0.72% among 360,000 | HEK-293 ATXN2-luciferase reporter, luminescence, 24 h | AID 1745845, 2022; also: % is scaled to controls: 0 for no effect and ±100 for the full control effect; nearly all actives have a fitted effect of over 55% in size
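qHTS (up to 57 uM final) was run with 24 h compound exposure of reporter cells at 37 °C. Each well was multiplexed: SteadyGlo luminescence measured ATXN2-luciferase expression after a fluorogenic Gly-Phe-AFC viability readout (25 uM final).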
TDP1 cell CPT – qHTS for Inhibitors of human tyrosyl-DNA phosphodiesterase 1 (TDP1): qHTS in cells in presence of CPT. chicken DT40 Tdp1-/-;hTDP1 cells + 20 nM CPT, ATP luminescence, 48 h. Potency, µM (top dose mostly 46.2 µM), without a hit: top-dose activity change, negative = growth inhibition, hits mostly inhibitors. hit rate 12% among 420,000. AID 686979, 2013; also: % is scaled to controls: 0 for no effect and ±100 for the full control effect; nearly all actives have a fitted effect of over 55% in size
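Chicken DT40 Tdp1-/- cells complemented with human TDP1, 400 cells/well, exposed to compounds plus 20 nM camptothecin for at least 48 h at 37 C; viability read as ATP content by CellTiter-Glo luminescence.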
* marks the source's active call; other numbers are inactive results; i = inactive; u = inconclusive; x = not tested or not shown; ! = not active in a repeat; [ ] = another dose, or the depositor's remark. Calls follow the shape of the dose curve; as a rule, active = well fitted curve in the direction sought with a large enough effect; inconclusive = small, poorly fitted or top-dose-only effect, or another doubt; inactive = no such curve, though single readings can be large; an effect the other way counts as inactive or inconclusive. Potency is read from the fitted curve at half-maximal effect.

SMILES | TGFb inhibitor | HepG2 viability | TDP1 cell noCPT | ATXN viability | ATXN2 expr inh | TDP1 cell CPT
CC1COC2=C1C(=O)C(=O)c1c2ccc2c1CCCC2(C)C (configuration not stated) | x | x | 13µM* | x | x | u
CC1CC[C@]2(NC1)OC1CC3C4CC=C5CC(O)CC[C@@]5(C)C4CC[C@]3(C)C1C2C (some centres not stated) | x | x | 5% | x | x | 12%
CCC(C)(C)NC(=O)Cn1c(-c2ccc(C)cc2)noc1=O | 31% | 72% | -4% | i | 5% | 5%
CC1CN=C(NCc2ccccc2)S1 (configuration not stated) | -13% | 8% | -1% | i | -8% | 3%
CNC(=O)Nc1ccc(C(=O)N/N=C\C23CC[C@@H](O)CC2(O)CC[C@@H]2[C@@H]3CCC3(C)C(C4=CC(=O)OC4)CCC23O)cc1 (some centres not stated) | -3% | -30% | 22% | i | u | -11%
O=C(N/N=C\c1ccc(COc2ccc([N+](=O)[O-])cc2)o1)c1cccc(Cl)c1 | -15% | -22% | u | i | -19% | -14%
C/C(=N\Nc1ccccc1)c1c(O)n(Cc2ccccc2)c(=O)[nH]c1=O | -2% | 17% | u | i | -20% | 15µM*
O=C1NC(=O)C2(CCN(S(=O)(=O)c3ccccc3)CC2)C(=O)N1 | 7% | -14% | -15% | i | 0% | -2%
Cc1cccc(OC(=O)N2CCOCC2)c1 | 6% | -3% | -1% | i | -5% | -18%
COc1ccc(C=O)cc1O | -3% | 5% | -13% | i | 7% | 10%
CC(=O)O[C@H]1CC[C@@]2(C)C(=CC[C@H]3[C@@H]4CC[C@H](C(C)=O)[C@@]4(C)CC[C@@H]32)C1 | 4% | 2% | 16µM*! | i | -10% | u
Cc1ccc(C)c(N2CCN(C(=O)c3cccn4c(=O)c5ccccc5nc34)CC2)c1 | 0% | -11% | u | i | 10% | u
Cc1cc(C)nc(N2Cc3ccccc3C2=N)n1 | -23% | -6% | 23µM* | u | u | u
CCOC(=O)Nc1ccc2c(c1)N(C(=O)CN(C)C)c1ccccc1CC2 | -13% | -22% | u | i | -11% | u
NC(N)=N/N=C/c1ccc(N(c2ccccc2)c2ccccc2)cc1 | 13µM* | 7.9µM* | 18µM* | x | x | 16µM*
Cn1c(=O)oc2cc(NC(=O)CCl)ccc21 | u | -73% | 23µM* | x | u | 13µM*
O=C(NN=Cc1ccc(N(CCCl)CCCl)cc1)c1cccnc1 | 15% | -23% | 9.2µM* | u | u | 7.3µM*
COc1ccccc1-n1c(-c2cccs2)nc2ccccc2c1=O | -26% | -6% | 13µM* | i | 0% | 15µM*
CN1[C@@H]2CCC[C@H]1CC(=O)C2 | 0% | -3% | -12% | i | -3% | -5%
COC(=O)N1Cc2ccccc2-n2nncc2C1 | 8% | 5% | u | i | 2% | u
O=C(Nc1ccccc1)N1CCC2(CC1)CCN(C(=O)Oc1ccccc1)CC2 | x | x | u | x | x | -20%
COc1cc(/C=C2\C[C@H]3[C@@H]4CC=C5C[C@@H](N6CCCC6)CC[C@]5(C)[C@H]4CC[C@]3(C)[C@H]2O)cc(OC)c1OC | -9% | -35% | 5.2µM* | u | -16% | 15µM*
COc1ccc(C)cc1NC(=O)C1CCN(S(=O)(=O)c2ccc3[nH]c(=O)oc3c2)CC1 | -8% | -34% | -1% | i | -3% | 2%
CCOc1ccccc1CN(CCc1ccc2c(c1)OCO2)Cc1ccc(CC)cc1 | 1% | -34% | u | i | -14% | u
CC(=O)C1CCC2C3CCC4=CC(=O)CC[C@@]4(C)C3CC[C@]12C (some centres not stated) | x | x | 15µM* | x | x | 13µM*
SMILES | TGFb inhibitor | HepG2 viability | TDP1 cell noCPT | ATXN viability | ATXN2 expr inh | TDP1 cell CPT
O=S(=O)(c1ccc(Cl)cc1)N1CN2CCN(C2)C1 | 7% | -4% | u | i | 5% | 23µM*
C[C@]12CC[C@H](N)CC1=CCC1C2CC[C@@]2(C)C1CC[C@@H]2O (some centres not stated) | -27% | -13% | u | i | 0% | 18µM*
CCCCCCCCCCCCCCCC(=O)O[C@@H]1[C@@H](O)[C@@H](O)[C@@H]([C@H](NC(=O)[C@@H]2C[C@@H](CCC)CN2C)[C@H](C)Cl)O[C@@H]1SC | x | x | u | x | x | 24µM*
Cc1sc2ncnc(SCC(=O)Nc3ccc(S(=O)(=O)N4CCOCC4)cc3)c2c1C | 3% | -4% | 29µM* | i | u | 23µM*
Nc1ccc([N+](=O)[O-])cc1O | x | x | 22µM* | u | -10%[116 µM] | 24µM*
CN(C)C1C(=O)C(C(N)=O)=C(O)C2(O)C(=O)C3=C(O)c4c(O)cccc4C(C)(O)C3C(O)C12 (configuration not stated) | 22% | 3% | 7.3µM* | i | -5% | 10µM*
CCOc1ccc(OCC)c(NC(=O)CN2CCN(c3ccc(C)cc3C)CC2)c1 | -10% | 11% | 16µM* | i | 4% | u
Cc1ccccc1NC(=O)CSc1nc2ccccc2c2nc(CCn3c(C)nc4ccccc43)nn12 | 0% | 2% | 18µM* | u | 6% | 15µM*
O=C(O)/C=C/C(=O)O | 24% | 1% | 1% | i | -6% | 0%
CCC(=Nc1ccc2c(c1)CCC2)c1c(O)n(-c2ccc(OC)cc2)c(=O)[nH]c1=O | -1% | 2% | 15µM* | i | -26% | 21µM*
O=C(Cc1ccccc1)c1ccccn1 | -7% | 4% | u | u | -20% | u
